assay: basal MM1S mitochondrial membrane potential changes, profiling panel, cell-based, JC-1 fluorescence, 24 h, 100 nL compound (AID 1170); settings: higher = more signal; also: test concentration not given here

Structure (SMILES)	z-score
[N-]=[N+]=NCc1ccccc1[C@@H]1OC(c2ccc(OCCCO)cc2)=N[C@]1(CCS(=O)(=O)c1ccccc1)C(=O)O	-1.39
CC1CC/C=C\[C@H]2OC34C=CCN(c5ccc(Cl)cc5)C(=O)[C@H]3N(C(C)CO)C(=O)[C@]4(C)C2C(=O)O1 (stereo not given in full)	-0.723
C=CC[C@]1(C(=O)N2CCCCC2)N=C(c2ccc(OCCCO)cc2)O[C@H]1c1ccccc1CN=[N+]=[N-]	-0.576
COc1ccc([Si](C)(C)[C@H]2[C@H](CC(=O)N3CCC[C@H]3CO)O[C@@]3(C(=O)N(Cc4ccc(N5CCOC5=O)cc4)c4ccccc43)[C@@H]2C)cc1	-0.325
Cc1cc(C)c(C(O)C2C=CC3C(=O)N(c4ccccc4)C(=O)C3N2Nc2ccccc2F)c(C)c1 (stereo not given)	1.01
CC[C@@H]1O[Si](C(C)C)(C(C)C)c2c1cc(-c1cc(C)c(OC)c(C)c1)nc2-c1ccc(Oc2ccccc2)cc1	0.207
O[C@@H](Cc1ccccc1)[C@@H](/C=C/C1CC1)N(CC#Cc1ccccc1)Cc1ccccc1Br	-0.571
COC(=O)C/C=C/C[C@]1(O)C(=O)N(C)c2ccccc21	2.2
C=CC[C@@]1(C(=O)NCCCOC)N=C(c2ccc(OCCCO)cc2)O[C@@H]1c1ccccc1N=[N+]=[N-]	-0.917
COC(=O)[C@@H]1N=C(c2ccc(OCCCO)cc2)O[C@@H]1C	-1
CCCC=C(CCC)[C@@H](NC(=O)c1cccs1)c1ccc(C(=O)OC)cc1	-0.997
COc1cc(NN2C(C(O)c3cc(OC)c(OC)c(OC)c3)C=CC3C(=O)N(C)C(=O)C32)cc(OC)c1OC (stereo not given)	-0.417
COc1cc(OC)c(C(O)C2C=CC3C(=O)N(Cc4ccccc4)C(=O)C3N2n2cnnc2)cc1Br (stereo not given)	-0.395
C=CCC(OC(C)=O)[C@@H]1[C@@H](N(Cc2cc3ccccc3o2)C(=O)Cc2ccc(F)cc2)c2cc(OCCCO)ccc2N1C(=O)Cc1ccc2ccccc2c1 (stereo not given in full)	1.19
COc1ccc(CCNC(=O)[C@@H]2c3ccccc3C(=O)N(C3CCCCC3)[C@H]2c2ccc(CO)cc2)cc1	0.337
C[N+](C)(C)CCCC[C@@H]1NC(=O)[C@@H]2C[C@H](C(=O)NCCCCCCN)[C@H](c3cccc(OCCO)c3)N2C1=O	0.246
O=C1C2C=CC(C(O)C3CC=CCC3)N(Nc3ccccc3)C2C(=O)N1c1ccccc1 (stereo not given)	-1.02
O=C1C2C=CC(C(O)c3ccco3)N(Nc3ccccc3F)C2C(=O)N1c1ccccc1 (stereo not given)	0.128

Structure (SMILES)	z-score
COC(=O)c1c(CC[C@@H](CO)NC(=O)N2CCC[C@H]2Cn2cc(C3(O)CCCCC3)nn2)oc(C(C)=O)c1C(=O)OC	-0.38
C=C(/C(=C/C[C@H](OC(=O)c1ccncc1)c1ccc(CO)o1)c1cnc2ccccc2c1)C(C)C	-0.161
COCC(=C=CC[C@H](O)c1ccccc1OCCO)C[C@H](O)c1ccccn1	-1.09
CC(C)c1ccc(NN2C(C(O)c3ccc(F)cc3)C=CC3C(=O)N(c4ccccc4)C(=O)C32)cc1 (stereo not given)	-0.958
CO[C@H]1O[C@H](CO)[C@@H](OC(=O)Nc2ccc3c(c2)OCO3)[C@H](OC(=O)Nc2ccc3c(c2)OCO3)[C@@H]1OC(=O)Nc1ccc2c(c1)OCO2	-0.357
CCCNC(=O)[C@@H]1c2ccccc2C(=O)N(Cc2ccc(OC(F)(F)F)cc2)[C@H]1c1ccc(CO)cc1	0.129
CCOC(=O)C[C@H]1[C@H](OC(=O)c2cc3ccccc3oc2=O)[C@@H](NC(=O)c2ccccc2)c2cc(OCCCO)ccc2N1C(=O)c1ccccc1	0.185
CCCNC(=O)[C@@]1(C)c2ccccc2C(=O)N(c2ccc(C)cn2)[C@H]1c1ccc(CO)cc1	0.43
CC(C)C(O)C1C=CC2C(=O)N(c3ccccc3)C(=O)C2N1Nc1ccccc1 (stereo not given)	-1.35
CCCCC(CC)C(O)C1C=CC2C(=O)N(c3ccccc3)C(=O)C2N1Nc1ccc(C#N)cc1 (stereo not given)	-0.679
COc1ccc(CCNC(=O)[C@@]2(Cc3ccccc3I)c3ccccc3C(=O)N(C3CCCCC3)[C@H]2c2ccc(CO)cc2)cc1	-1.17
[N-]=[N+]=Nc1ccccc1C[C@@]1(C(N)=O)N=C(c2ccc(OCCCO)cc2)O[C@@H]1c1ccccc1N=[N+]=[N-]	-0.169
C=CCN1C(=O)[C@]2(CCS(=O)(=O)c3ccccc3)N=C(c3ccc(OCCCO)cc3)O[C@@H]2c2ccccc21	0.615
NC(=O)NCC#Cc1ccc2c(c1)[C@]1(C(=O)N2)[C@H](c2ccccc2OCCO)N2[C@H](c3ccccc3)[C@H](c3ccccc3)OC(=O)[C@H]2[C@@H]1C(=O)O	-0.394
NCCCCCNC(=O)[C@H]1C[C@H]2C(=O)N3CCC[C@H]3C(=O)N2[C@H]1c1cccc(OCCO)c1	-0.503
COc1ccc([Si](C)(C)[C@@H]2[C@@H](CCO)O[C@]3(C(=O)N(Cc4cccc(NC(=O)[C@H](C)O)c4)c4ccccc43)[C@H]2C)cc1	-2.24
CCCCN1CC=CC23O[C@@H]4/C=C\CCCOC(=O)C4[C@H]2C(=O)N(CCO)[C@@H]3C1=O (stereo not given in full)	1.39

Source: PubChem BioAssay
